What follows are molecules tested on UCD52 (cells of a triple-negative basal-like breast cancer xenograft) (assay: cell viability of combination (% of vehicle); higher = less cytotoxic). Conditions: 1 µM; 72 h; partner dose: 10 nM.
Protocol: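 PDX cells were treated for 72 h with each drug at 1 µM plus carfilzomib (10 nM; 100 nM for WHIM2). Luciferase viability is expressed as percent of vehicle.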
For `CCCCCCCCCCCC[N+](C)(C)CCOc1ccccc1.[Br-]` [Domiphen Bromide] + CC(C)C[C@H](NC(=O)[C@H](CCc1ccccc1)NC(=O)CN1CCOCC1)C(=O)N[C@@H](Cc1ccccc1)C(=O)N[C@@H](CC(C)C)C(=O)[C@@]1(C)CO1 [Carfilzomib], the “cell viability of combination” value was 57.1.
For `Cc1cc(C(C#N)c2ccc(Cl)cc2)c(Cl)cc1NC(=O)c1cc(I)cc(I)c1[O-].[Na+]` (stereo not given) [Closantel Sodium] + CC(C)C[C@H](NC(=O)[C@H](CCc1ccccc1)NC(=O)CN1CCOCC1)C(=O)N[C@@H](Cc1ccccc1)C(=O)N[C@@H](CC(C)C)C(=O)[C@@]1(C)CO1 [Carfilzomib], the “cell viability of combination” value was 65.9.
With `Cc1cc(C(C#N)c2ccc(Cl)cc2)c(Cl)cc1NC(=O)c1cc(I)cc(I)c1O` (stereo not given) [Closantel] + CC(C)C[C@H](NC(=O)[C@H](CCc1ccccc1)NC(=O)CN1CCOCC1)C(=O)N[C@@H](Cc1ccccc1)C(=O)N[C@@H](CC(C)C)C(=O)[C@@]1(C)CO1 [Carfilzomib] the “cell viability of combination” value was 65.7.
With `CCCCCCCCCCCCCCCC[n+]1ccccc1.[Cl-]` [Cetylpyridinium Chloride] + CC(C)C[C@H](NC(=O)[C@H](CCc1ccccc1)NC(=O)CN1CCOCC1)C(=O)N[C@@H](Cc1ccccc1)C(=O)N[C@@H](CC(C)C)C(=O)[C@@]1(C)CO1 [Carfilzomib] the “cell viability of combination” value was 48.1.
In the case of `CCCCCCCCCCCCCCCC[N+](C)(C)C.[Br-]` [Cetrimonium Bromide (CTAB)] + CC(C)C[C@H](NC(=O)[C@H](CCc1ccccc1)NC(=O)CN1CCOCC1)C(=O)N[C@@H](Cc1ccccc1)C(=O)N[C@@H](CC(C)C)C(=O)[C@@]1(C)CO1 [Carfilzomib], the “cell viability of combination” value is reported as 53.1.
